Bioassay records from PubChem.
ssDAF-12 act: S. stercoralis DAF-12 nuclear receptor activators, primary screen, cell-based, luminescence, HEK293, GRIP1 co-expression, lit1-tk-luc; HEK293 ssDAF-12/GRIP1 lit1-tk-luc reporter; % of 3 µM dafachronic acid response; activation, % at 6.8 µM; 370,000 compounds, 1% hits;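 active = activation above the mean over all tested compounds plus 3 SD, cut at about 0.9% in these data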;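 note: 0% = DMSO-only wells and 100% = 3 µM delta7-dafachronic acid wells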
DAX1 inh-1: DAX1 (NR0B1) inhibitors, primary screen, cell-based, HEK293, Gal4-DAX1, luciferase luminescence. Nuclear receptor subfamily 0 group B member 1 (Homo sapiens), P51843. HEK293 Gal4-DAX1 luciferase reporter. inhibition, % at 6.75 µM. 340,000 compounds, 0.99% hits. AID 504766, 2011;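 active = inhibition above the mean over all tested compounds plus 3 SD, cut at about 4.2% in these data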;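 note: 0% = DAX1-transfected cells with DMSO and 100% = empty-vector control cells with DMSO; inhibition shows as a rise in luminescence from relieved DAX1 repression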
DAX1 inh-2: DAX1 (NR0B1) inhibitors on StAR promoter, primary screen, cell-based, luminescence, SF-1 (NR5A1), full-length DAX-1; inhibition, % at 6.8 µM; AID 652010, 2013; 370,000 compounds, 1.1% hits; HEK293T StAR-luciferase reporter, SF-1/DAX-1 repression relief;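 active = inhibition above the mean over all tested compounds plus 3 SD, cut at about 3.6% in these data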;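 note: 0% = DAX-1 cells with DMSO and 100% = cells lacking DAX-1 with DMSO; higher inhibition means more luminescence from relief of DAX-1 repression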
AHR activator: AHR activators, primary screen, cell-based, luminescence, luciferase reporter, human. Aryl hydrocarbon receptor (Homo sapiens), P35869. AHR-responsive luciferase reporter cells. activation, % at 5 µM. 320,000 compounds, 2.5% hits. AID 2796, 2010; in the data active = activation above about 47%;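 note: 0% = vehicle wells and 100% = reference agonist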
hcDAF12 agonist: H. contortus DAF-12 nuclear receptor activators, primary screen, cell-based, luminescence, HEK293, lit1-tk-luc reporter | HEK293 hcDAF-12 lit1-tk-luc reporter; 0% DMSO, 100% Δ7-dafachronic acid | activation, % at 6.8 µM | 370,000 compounds, 1.4% hits | AID 652067, 2013;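 active = activation above the mean of all tested compounds plus 3 SD, cut at about 5.5% in these data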;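 note: 100% = response to 3 µM Δ7-dafachronic acid high control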
hgDAF12 agonist: H. glycines DAF-12 receptor agonists, primary screen, cell-based, luminescence, HEK293, GAL4 fusion, UAS-luciferase | HEK293 GAL4-hgDAF12 UAS-luciferase reporter, agonist luminescence; normalized to butyrate control | 370,000 compounds, 1.8% hits | activation, % at 6.8 µM;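 active = activation above a cutoff set at the mean of all screened compounds plus 3 SD, cut at about 10% in these data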;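 note: 0% = DMSO wells and 100% = sodium butyrate wells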
hgDAF12 ag: H. glycines DAF-12 receptor agonists, confirmation, cell-based, luminescence, HEK293, GAL4-LBD fusion | 3,300 compounds, 80% hits | HEK293 GAL4-hgDAF12 luciferase reporter, agonist mode; percent of butyrate response | shares compounds with hgDAF12 agonist | activation, % at 6.8 µM | AID 743050, 2013;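 active = mean activation over triplicate wells above the hit cutoff derived from the earlier primary screen, cut at about 11% in these data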;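 note: 0% = DMSO low control and 100% = 2 mM sodium butyrate high control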
LXR ag 2: LXR agonists, Gal4 luciferase reporter, confirmation, counter-screen for hgDAF-12 agonist project, cell-based, luminescence, HEK293, H. glycines campaign | shares compounds with hgDAF12 agonist | 24 h | activation, % at 6.8 µM | 3,300 tested, under 10 active;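 active = mean activation of the triplicate above a set limit carried over from the primary screen, none filed active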
Target sequence (P55055 whole entry, looked up, the tested form may be a part): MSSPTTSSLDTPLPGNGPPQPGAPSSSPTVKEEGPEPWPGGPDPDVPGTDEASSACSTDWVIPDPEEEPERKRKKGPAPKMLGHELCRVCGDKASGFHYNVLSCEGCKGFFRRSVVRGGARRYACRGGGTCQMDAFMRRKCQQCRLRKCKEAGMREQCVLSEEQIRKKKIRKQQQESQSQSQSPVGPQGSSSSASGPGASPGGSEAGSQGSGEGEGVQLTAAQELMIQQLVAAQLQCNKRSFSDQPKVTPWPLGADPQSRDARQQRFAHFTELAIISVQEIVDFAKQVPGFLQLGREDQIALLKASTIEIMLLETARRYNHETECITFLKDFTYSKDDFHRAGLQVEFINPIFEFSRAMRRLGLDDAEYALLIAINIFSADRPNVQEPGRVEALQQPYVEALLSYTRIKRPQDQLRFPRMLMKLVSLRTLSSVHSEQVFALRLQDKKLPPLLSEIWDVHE
Starred values were filed as active, the others as inactive; . = no result given. Rows were chosen to be rich in hits. Some 5.7% of all compounds tested hit in one or more screens of this group.

SMILES	ssDAF-12 act	DAX1 inh-1	DAX1 inh-2	AHR activator	hcDAF12 agonist	hgDAF12 agonist	hgDAF12 ag	LXR ag 2
O=C(NCCC1=CCCCC1)Nc1ccc2nsnc2c1	0	3	3.8*	10	5.9*	20*	14*	1
COc1ccc(C(=O)NNC(=O)c2ccccn2)cc1	-3	-6	1	-7	-1	-8	.	.
c1ccc(-c2cc3nccc(-c4ccccn4)n3n2)cc1	0	4	1	38	4	23*	16*	1
COc1ccc(/C(N)=N/OC(=O)c2ccco2)cc1OC	0	2	3	0	2	18*	13*	0
N#Cc1ccccc1OCc1nnc(-c2ccccc2Br)o1	0	2	2	8	4	15*	11*	1
Cc1nc2ccc(S(=O)(=O)Nc3cc(-c4nc5cccnc5s4)ccc3C)cc2s1	0	1	3	53*	5	17*	10	0
Cc1cc(C)c2cc3c(N)c(C(=O)N4CCc5ccccc5C4)sc3nc2c1	-2	-1	0	10	0	-2	.	.
Cc1ccc(OC(C)C(=O)Nc2ccncc2)cc1 (configuration not stated)	-2	-1	-1	-1	-4	-3	.	.
CCOC(=O)c1ccc(Nc2ncccc2[N+](=O)[O-])cc1	1.7*	1	1	2	6.0*	18*	19*	1
CC(C)(C)NC(=S)NNC(=O)c1cccc(Br)c1	-1	2	1	2	1	21*	5	0
Cc1ccc(OC(=O)c2sc3ncn(C)c(=O)c3c2C)cc1	-1	4	2	2	1	1	.	.
COc1ccccc1Cc1c(-c2ccc(Cl)cc2)nc2ccc(C)cn12	1.2*	.	3	.	6.1*	14*	15*	1
COc1cccc(C(=O)O/N=C(\N)c2ccncc2)c1	-1	2	2	6	2	17*	16*	1
COC(=O)COc1ccc2c(=O)c(-c3ccccc3)coc2c1	-1	1	0	-1	-2	-2	.	.
CCOC(=O)C1=C(C)N(CCCC(=O)O)C(=O)NC1c1ccc2ccccc2c1 (configuration not stated)	-2	0	0	-1	-1	2	.	.
Cc1ccc(C)c(NC(=O)c2cc(-c3ccc(Cl)cc3)nc3ccccc23)c1	-1	.	0	.	-1	15*	1	0
COc1cc(OC)c(C2=NOC(C(=O)N3CCc4ccccc4C3)C2)cc1Cl (configuration not stated)	-1	0	0	-9	-1	14*	-4	0
CC(=O)n1cc(/C=N/NC(N)=S)c2ccccc21	-2	2	0	2	0	-2	.	.
Cc1cc(=O)[nH]c(SCC(=O)c2ccccc2)c1C#N	-1	-2	-1	30	-2	0	.	.
NC(N)=Nc1nc2ccccc2o1	-1	3	0	0	-1	-1	.	.
COc1ccc(CC(=O)Nc2ccc(S(=O)(=O)Nc3nccc(C)n3)cc2)cc1	-1	-1	0	2	-1	-3	.	.
COc1ccc(C2/C=C\CN(C(=O)Nc3ccccc3-c3ccccc3)CC(=O)N2Cc2ccc(F)cc2)cc1 (configuration not stated)	.	-2	.	2	.	.	.	.
CCn1ncc(/C=C/C(=O)c2ccccc2)c1C	0	3	1	2	4	17*	13*	1
O=C1c2ccccc2-c2nnc(-c3ccc(F)cc3)cc21	1.4*	7.1*	2	-8	6.0*	15*	11*	1
Cc1nc(NC(=O)c2ccc3c(c2)OCO3)ccc1Br	0	4.3*	3	14	2	16*	14*	1
SMILES	ssDAF-12 act	DAX1 inh-1	DAX1 inh-2	AHR activator	hcDAF12 agonist	hgDAF12 agonist	hgDAF12 ag	LXR ag 2
O=C(CC1CCCCC1)Nc1nc2ccccc2s1	-1	3	2	16	4	14*	17*	1
O=C(NP(=O)(N1CCOCC1)N1CCOCC1)C1=C(N2CCOCC2)/C(=C\c2ccccc2)CC1	-1	-1	0	2	2	-2	.	.
CCC(=O)c1ccc(OCc2ccc(C(=O)OC)cc2)cc1	1	-2	3	-5	5	16*	15*	1
CC(C)C(=O)OCC(=O)Nc1ccc(N=Nc2ccccc2)cc1	-1	3	3	1	2	16*	17*	1
CCOC(=O)C1(CC2CCCCO2)CCN(Cc2nc3ccccc3nc2C)CC1 (configuration not stated)	-1	.	-1	8	4	0	.	.
Nc1cccc(-c2cn3cccnc3n2)c1	-1	1	0	20	1	7	.	.
CNS(=O)(=O)c1ccc(NC(=O)c2ccccn2)cc1	0	1	1	-2	3	14*	9	0
Cc1cc2c(cc1S(=O)(=O)NCc1ccc(N(C)C)cc1)OCC(=O)N2	-1	0	1	13	0	-1	.	.
N/C(=N\OC(=O)COc1ccc(Cl)cc1Cl)c1ccncc1	0	6.2*	4.0*	.	5	16*	21*	1
CCOc1ccc(-c2c(C(=O)N/N=C(\C)c3ccncc3)nnn2-c2nonc2N)cc1	-1	0	0	15	-2	1	.	.
CC(=O)c1ccc(OCc2cc(C(=O)N3CCN(c4ccccc4)CC3C)no2)cc1 (configuration not stated)	-1	2	3	15	6.1*	21*	18*	1
COc1ccc(C(=O)N/N=C(\C)Cn2cnc([N+](=O)[O-])n2)cc1	-1	1	0	18	2	15*	0	0
COCCNC(=O)/C(C#N)=C/c1cc(C)n(C2CCCCC2)c1C	0	2	4.0*	9	4	20*	8	1
